Bioassay records deposited in PubChem by National Center for Advancing Translational Sciences (NCATS).
Only some compounds are listed: those with a hit (about 21% of all), similar ones and a draw of the others.
CHX counter: counter-screen hit for Shiga toxin inhibitors, cycloheximide; max response, %; 12% of 300,000 active; cell reporter, cycloheximide protein synthesis inhibition counterscreen; AID 2314; in the data active means max response mostly above about 13%, no sharp cut-off; inactive means mostly below about 14%; further: read at 38.3 µM for the half of the compounds with a filed dose
SARS PLpro yeast: inhibitors of SARS-CoV papain-like protease in yeast | S. cerevisiae expressing SARS-CoV PLpro, growth rescue | Potency, µM (top dose mostly 32.9 µM), hits mostly activators | 0.19% of 330,000 active; calls by dose curve; further: nearly all actives have a fitted effect of over 55% in size
Shiga toxin inh: Shiga toxin inhibition; Vero cells, Shiga toxin protein synthesis inhibition reporter; inhibition, % at 38.7 µM; 9.2% of 290,000 active; AID 2315; in the data active means inhibition mostly above about 28%, no sharp cut-off; inactive means mostly below about 43%
Pf growth 96h: P. falciparum growth inhibition at 96 hours; P. falciparum luciferase reporter growth, 96 h; Potency, µM (titrated, usually from 28.7 µM), most hits filed as inhibitors; 6.9% of 320,000 active
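Parasite growth measured via integrated firefly luciferase reporter in P. falciparum. Infected erythrocytes at 2% hematocrit, 0.05% parasitemia final were treated 96 hours at 37 C under 5% CO2, and luminescence was read.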
Pf growth 48h: P. falciparum growth inhibition at 48 hours (one generation). Potency, µM (top dose mostly 28.7 µM), hits mostly inhibitors. 5.9% of 310,000 active. P. falciparum luciferase growth in erythrocytes, 48 h. AID 504832
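A one-generation exposure of luciferase-tagged malaria parasites in RPMI 1640/Albumax erythrocyte culture, 37 C and 5% CO2. Inhibition is inferred from decreased luminescence after adding detection reagent.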
NS1 inh: blocks influenza NS1 protein function | Potency, µM (titrated, usually from 46.1 µM) | 0.4% of 270,000 active | AID 2326; calls by dose curve; further: actives are rising curves; nearly all actives have a fitted effect of over 50% in size
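In this qHTS, NS1 from influenza A is expressed in budding yeast, where it slows growth. Cells are switched from glucose to 2% galactose medium (pH 6.0, -URA), treated with compound, and growth recovery is read at OD600.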
Large screens that a line does not name were inactive. Unless noted, the call rests on the fitted dose curve; in most records, active means well fitted inhibition curve with a large enough effect; inconclusive means small, poorly fitted or top-dose-only effect, or another doubt; inactive means no such curve, though single readings can be large or run the other way.

CC(C)=CCC1=C(OCC(=O)O)C(=O)c2ccccc2C1=O	Pf growth 96h 2.9µM, Pf growth 48h 13µM
COc1cccc(NC(=S)NNC(=O)c2c([N+](=O)[O-])c(C)nn2C)c1	none
O=C(C1CCC1)N(CCc1ccccc1)Cc1nc2ccccc2c(=O)[nH]1	Pf growth 48h inconclusive
Cc1ccc(C)c(NC(=S)N/N=C/C(C)c2ccccc2)c1 (configuration not stated)	Pf growth 96h inconclusive, Pf growth 48h inconclusive
CN(C)c1cccc(C(=O)Nc2cc(C(F)(F)F)ccc2-n2cnc3ccccc32)c1	Pf growth 96h inconclusive, Pf growth 48h 12µM
COC(=O)c1ccc(NC(=O)CSc2ccccc2)cc1	CHX counter 31, Shiga toxin inh 64
COc1ccc2nc(N3C(=O)/C(=C/c4ccccc4)NC3=S)sc2c1	Pf growth 96h 0.83µM, Pf growth 48h inconclusive
CC(=O)Oc1ccc(C(=O)Nc2cccc(-c3nnc(-c4ccco4)o3)c2)cc1	Pf growth 96h inconclusive, Pf growth 48h inconclusive
CCC[C@@H]1C[C@@H](C(=O)NC(C(C)Cl)[C@H]2O[C@H](SC)[C@H](O)[C@@H](O)[C@H]2O)N(C)C1 (some centres not stated)	Pf growth 96h 0.0033µM, Pf growth 48h inconclusive
CCC(C)(C)NC(=O)C(c1ccncc1)N(Cc1cccs1)C(=O)Cn1nnc2ccccc21 (configuration not stated)	Pf growth 96h 12µM, Pf growth 48h inconclusive
O=C(CSc1nnc(NC(=O)c2ccc3c(c2)OCO3)s1)NCc1ccco1	CHX counter 23.2
CCN(CC)c1ccc(C(=O)Nc2ccccc2)cc1[N+](=O)[O-]	CHX counter 37, Shiga toxin inh 67
NC(=O)C1CC(=O)N(c2ccc(OCc3ccccc3Cl)cc2)C1 (configuration not stated)	CHX counter 23, Shiga toxin inh 25, Pf growth 96h inconclusive
COc1ccc(CC(=O)Nc2nc(C)cs2)cc1	CHX counter 20, Pf growth 96h inconclusive (no result: NS1 inh)
CN1CCN(c2ccc(NC(=O)c3ccc(Br)o3)cc2)CC1	CHX counter 30.3, Shiga toxin inh 76.3, Pf growth 96h inconclusive
COc1ccc2c(=O)cc(C(F)(F)C(F)(F)F)oc2c1	none
CCC(=O)N1N=C(c2ccc(NS(C)(=O)=O)cc2)CC1c1ccc(N(C)C)cc1 (configuration not stated)	CHX counter 30, Shiga toxin inh 72 (no result: NS1 inh)
CCC(=O)N(Cc1cc(=O)[nH]c2ccccc12)c1ccc(C)cc1	Pf growth 96h inconclusive, Pf growth 48h inconclusive
O=C(CP(=O)(c1ccccc1)c1ccccc1)Nc1nc2ccc(Cl)cc2s1	Pf growth 48h inconclusive
O=C(NN1CCCCC1)c1ccccc1	none
O=C(c1cccc(S(=O)(=O)N2CCCCC2)c1)N1CCc2ccccc21	Pf growth 96h 1.17µM
Cc1ccc(C(=O)N/N=C/c2ccc(-c3ccccc3[N+](=O)[O-])o2)cn1	CHX counter 19
Clc1ccc(C2=Nn3c(nnc3-c3cccs3)SC2)cc1	Pf growth 96h inconclusive, Pf growth 48h inconclusive
CCN1C(=O)c2ccccc2Sc2ccc(C(=O)O)cc21	none (no result: Pf growth 48h)
CN1Cc2cc(C(=O)c3cc(Cl)cc(CSc4ncccn4)c3O)cnc2NC1=O	Pf growth 96h 9.3µM
O=C(N/N=C\c1ccccc1)c1sccc1-n1cccc1	CHX counter 26, Shiga toxin inh 49
C/C(Cn1nnc([N+](=O)[O-])n1)=N\NC(=O)c1ccccc1O	CHX counter 32, Shiga toxin inh 52, Pf growth 96h inconclusive, Pf growth 48h inconclusive
O=C(CSc1nc2ccccc2o1)Nc1cc(C(F)(F)F)ccc1N1CCOCC1	Pf growth 48h 12µM (no result: Pf growth 96h)
CC(C)C[C@H](N)c1cn([C@@H](CCCCN)C(=O)N2CCNCC2)nn1	none
CCCNC(=O)c1onc(CSc2ccc(F)cc2)c1C(=O)NCC1CC1	Pf growth 96h inconclusive, Pf growth 48h inconclusive (no result: CHX counter, Shiga toxin inh, NS1 inh)
COc1ccc(-c2csc3ncnc(N4CCN(c5ccccc5[N+](=O)[O-])CC4)c23)cc1	Pf growth 96h 9.28µM, Pf growth 48h inconclusive, NS1 inh inconclusive
O=C(c1ccccc1)c1ccc2c(c1)OCCOCCOCCO2	CHX counter 14.0, Shiga toxin inh 48.8
Cc1cc(C(F)(F)F)c2c(=O)[nH]c(=O)n(Cc3ccccc3)c2n1	Pf growth 96h inconclusive
Cn1nccc1C(=O)N1CCCC(C(=O)c2cccc3ccccc23)C1 (configuration not stated)	none
